A selection: hits, their analogues and other compounds. The true share with any hit is near 3.5%.
KCNK9 block: blocks the human KCNK9 two-pore domain potassium channel. Q9NPC2. HEK293 KCNK9, FluxOR thallium flux fluorescence; active compounds read low. B-score at 10 µM. actives 1.2% (n = 310,000). AID 488922;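 active = ratio B-score over 3 SD below the library mean, with starting fluorescence within 5 SD of its mean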;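 also: negative B-score means less thallium flux so channel inhibition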
Target sequence (Q9NPC2 whole entry, looked up, the tested form may be a part): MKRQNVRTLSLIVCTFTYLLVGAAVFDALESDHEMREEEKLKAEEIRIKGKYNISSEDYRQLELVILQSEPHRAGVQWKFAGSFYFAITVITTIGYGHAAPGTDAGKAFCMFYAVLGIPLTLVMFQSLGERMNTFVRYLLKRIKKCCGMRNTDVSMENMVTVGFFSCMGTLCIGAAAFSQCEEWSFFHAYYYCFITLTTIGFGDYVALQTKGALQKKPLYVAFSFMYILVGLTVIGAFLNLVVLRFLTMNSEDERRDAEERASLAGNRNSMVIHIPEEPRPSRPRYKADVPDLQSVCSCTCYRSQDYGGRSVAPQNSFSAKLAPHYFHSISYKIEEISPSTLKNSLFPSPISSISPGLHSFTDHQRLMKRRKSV
TMEM16A act: mouse TMEM16A channel activation, primary screen; B-score at 10 µM; Q8BHY3; HEK293 TMEM16A/YFP-H148Q/I152L, iodide quench fluorescence; active compounds read low; actives 0.3% (n = 340,000); AID 623877;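 active = fluorescence-ratio B-score plate-corrected deviation score at least 3 library SD below zero, with starting fluorescence score within 5 deviations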;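 also: channel opened by trigger with iodide after compound preincubation; score built on the fluorescence ratio of max minus min over baseline; more negative score means more quench and so TMEM16A activation or potentiation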
TMEM16A inh: inhibitors of mouse TMEM16A calcium-activated chloride channel. Q8BHY3. HEK293 TMEM16A/YFP iodide influx fluorescence, ionomycin. normalized B-score (activity score, 25-100; higher = stronger inhibition) at 10 µM. actives 1.2% (n = 310,000). AID 588511;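 active = ratio plate-corrected score three or more library SD toward inhibition, starting fluorescence score within five deviations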;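 also: score derived from kinetic fluorescence span divided by baseline fluorescence per well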
KCNK3 inh: human KCNK3 channel inhibition, primary screen; actives 0.84% (n = 340,000); O14649; B-score at 10 µM; CHO-KCNK3 thallium flux, FluxOR fluorescence; active compounds read low;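 active = B-score under library mean minus 4 SD, starting fluorescence ratio at most library mean plus 5 SD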;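 also: more negative B-score means stronger inhibition of thallium flux through KCNK3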
Kir21 inh: inhibitors of mouse Kir2.1 inward-rectifier potassium channel; HEK293-Kir2.1, FluxOR thallium flux fluorescence; active compounds read low; B-score at 10 µM; actives 0.85% (n = 310,000);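 active = fluorescence ratio B-score at or below minus 3 SD of library scores, with starting-brightness B-score within 2 SD, cut at about -4.2 in these data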;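 also: channel flux triggered by added potassium and thallium sulfate stimulus; B-score of peak minus minimum fluorescence over baseline after thallium stimulus; more negative B-score means stronger Kir2.1 block with less thallium influx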
KCNK9 block conf: human KCNK9 inhibitor confirmation; shares compounds with KCNK9 block; AID 492992; inhibition, % at 10 µM; actives 43% (n = 4,900); HEK293 KCNK9 cells, FluxOR thallium flux fluorescence;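 active = thallium signal inhibited by more than 5 SD of the compound-free buffer control wells, on both duplicate plates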;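 also: 0% = assay buffer control wells without compound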
Kir21 sel: tests whether KCNK9 modulators also affect mouse Kir2.1 | Kir2.1 cells, FluxOR thallium flux fluorescence | actives 4% (n = 4,900) | shares compounds with KCNK9 block | inhibition, % at 10 µM;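 active = thallium signal drop more than 5 SD beyond the mean of the no-compound control wells, seen in both duplicate plates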;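 also: signal is fluorescence rise after thallium addition divided by baseline fluorescence; plate controls were assay buffer only for no effect and full block by chlorpromazine control for full effect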
HEK293 Tl ctr: second counter-screen for KCNK9 modulators: effect in non-induced cells; inhibition, % at 10 µM; non-induced KCNK9-HEK293, FluxOR thallium flux; AID 492997; shares compounds with KCNK9 block; actives 40% (n = 4,900);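 active = thallium signal drop beyond 5 SD of the untreated control mean, on both duplicate plates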;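 also: plate controls were buffer only IC0 wells for no effect and SID17386958 at its maximal inhibitory level for full effect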
Numbers without * were called inactive.

`O=C(c1cc(COc2c(F)cccc2F)on1)N1CCc2ccccc2C1` gave KCNK9 block inactive, TMEM16A act inactive, TMEM16A inh inactive, KCNK3 inh inactive and Kir21 inh 1.34.
`CCOC(=O)Nc1ccc2c(COC(=O)C(NS(=O)(=O)c3ccc(Cl)cc3)C(C)O)cc(=O)oc2c1` (configuration not stated) gave TMEM16A act inactive and KCNK3 inh inactive.
Fc1ccc(OCc2nc(-c3ccc(Br)o3)no2)c(F)c1 was read as KCNK9 block inactive, TMEM16A act inactive, TMEM16A inh inactive, KCNK3 inh inactive and Kir21 inh -0.18.
`CCc1ccc(CN(C)C(=O)c2cc(=O)c3ccccc3o2)cc1` gave KCNK9 block inactive, TMEM16A act inactive, TMEM16A inh inactive, KCNK3 inh inactive and Kir21 inh 0.31.
O=C(c1cc(COc2c(F)cccc2F)on1)N1CCC(c2ccccc2Cl)C1 (configuration not stated) was read as KCNK9 block inactive, TMEM16A act inactive, TMEM16A inh inactive, KCNK3 inh inactive, Kir21 inh -0.03, KCNK9 block conf inactive, Kir21 sel 43.0%* and HEK293 Tl ctr inactive.
Screening Cc1ccc(/C=N/N2C(=S)SC(C)(C)C2N(O)C(=O)Nc2ccc([N+](=O)[O-])cc2)cc1 (configuration not stated) returned KCNK9 block inactive, TMEM16A act inactive, TMEM16A inh inactive, KCNK3 inh inactive and Kir21 inh -0.36.
Cc1ccc(Cn2c(C3CCCN3c3nc(C)cs3)nc3cc(C(F)(F)F)ccc32)cc1 (configuration not stated) was read as KCNK9 block -14.9*, TMEM16A act inactive, TMEM16A inh inactive, KCNK3 inh inactive, Kir21 inh 1.05, KCNK9 block conf 74.0%*, Kir21 sel inactive and HEK293 Tl ctr 56.0%*.
`Clc1ccc(-c2nnsc2SCc2ccccc2)cc1` gave KCNK9 block -10.6*, TMEM16A act inactive, TMEM16A inh inactive, KCNK3 inh inactive, Kir21 inh 0.03, KCNK9 block conf inactive, Kir21 sel inactive and HEK293 Tl ctr 44.0%*.
Screening Cc1ccc(Nc2ccc(NCc3ccccc3)nn2)cc1C returned KCNK9 block inactive, TMEM16A act inactive, TMEM16A inh inactive, KCNK3 inh inactive and Kir21 inh -0.93.
For CN(C)S(=O)(=O)c1ccc(N2CCCC2)c(C(=O)NCC2COc3ccccc3O2)c1 (configuration not stated) the results were KCNK9 block inactive, TMEM16A act inactive, TMEM16A inh inactive, KCNK3 inh inactive, Kir21 inh 0.58, KCNK9 block conf inactive, Kir21 sel inactive and HEK293 Tl ctr inactive.
`O=C(COc1ccccc1[N+](=O)[O-])N1CCN(c2ccccn2)CC1` gave KCNK9 block inactive, TMEM16A act inactive, TMEM16A inh inactive, KCNK3 inh inactive and Kir21 inh 0.01.
`COc1ccc(N(CCCN2C(=O)c3cccc4cccc(c34)C2=O)C(=O)c2cccnc2)cc1` gave KCNK9 block inactive, TMEM16A act inactive, TMEM16A inh inactive, KCNK3 inh inactive, Kir21 inh -0.2, KCNK9 block conf inactive, Kir21 sel inactive and HEK293 Tl ctr inactive.
Screening CCOC(=O)Cn1ncc2c3ccccc3n(CC(=O)OCC)c2c1=O returned KCNK9 block inactive, TMEM16A act inactive, TMEM16A inh inactive, KCNK3 inh inactive and Kir21 inh 1.32.
Screening Cc1ccc(Nc2nc(CSc3nnc(-c4ccc(F)cc4)n3C)cs2)cc1 returned KCNK9 block inactive, TMEM16A act inactive, TMEM16A inh inactive, KCNK3 inh inactive and Kir21 inh -3.49.
Cc1cc(C)c(C(=O)COC(=O)C2CCN(c3ccc(C(F)(F)F)cn3)CC2)cc1C was read as KCNK9 block inactive, TMEM16A act inactive, TMEM16A inh inactive, KCNK3 inh inactive, Kir21 inh 0.49, KCNK9 block conf inactive, Kir21 sel inactive and HEK293 Tl ctr inactive.
Screening CN(c1ccccc1)C(c1ccc(F)cc1)c1nnnn1CC1CCCO1 (configuration not stated) returned KCNK9 block inactive, TMEM16A act inactive, TMEM16A inh inactive, KCNK3 inh inactive and Kir21 inh -1.96.
Screening CC1=NOC(=O)/C1=C\c1ccc(-c2cccc(Cl)c2)o1 returned KCNK9 block inactive, TMEM16A act inactive, TMEM16A inh 100*, KCNK3 inh inactive, Kir21 inh -1.26, KCNK9 block conf inactive, Kir21 sel inactive and HEK293 Tl ctr inactive.
For CN(c1ccccc1)S(=O)(=O)c1cccc(NC(=O)CSc2ncc(C(F)(F)F)cc2Cl)c1 the results were KCNK9 block -8.9*, TMEM16A act inactive, TMEM16A inh inactive, KCNK3 inh inactive, Kir21 inh -0.35, KCNK9 block conf 42.5%*, Kir21 sel inactive and HEK293 Tl ctr 30.5%*.
For O=c1c(/C=N/N2CCOCC2)c(C(F)(F)F)[nH]n1-c1ccccc1 the results were KCNK9 block inactive, TMEM16A act inactive, TMEM16A inh inactive, KCNK3 inh inactive and Kir21 inh 0.48.
O=C(NN1C(=O)C2C(c3ccccc3)C=CC(c3ccccc3)C2C1=O)c1cccc(Br)c1 (configuration not stated) was read as KCNK9 block -11.7*, TMEM16A act inactive, TMEM16A inh inactive, KCNK3 inh inactive, Kir21 inh 0.66, KCNK9 block conf 62.5%*, Kir21 sel inactive and HEK293 Tl ctr 37.0%*.
Screening Cc1cccc(-c2noc(CN(C(=O)/C=C/c3ccccc3Cl)C(C)C)n2)c1 returned KCNK9 block inactive, TMEM16A act inactive, TMEM16A inh inactive, KCNK3 inh inactive and Kir21 inh 0.07.
O=C(Cn1ncc2c(=O)oc3ccccc3c21)NCCN1CCN(c2ccccc2F)CC1 was read as KCNK9 block inactive, TMEM16A act inactive, TMEM16A inh inactive, KCNK3 inh inactive and Kir21 inh 0.02.
`O=C1C(Cc2ccccc2)Nc2ncnc(N3CCCCC3)c2N1Cc1ccc(Cl)cc1` (configuration not stated) gave KCNK9 block -17.4*, TMEM16A act inactive, TMEM16A inh inactive, KCNK3 inh inactive, Kir21 inh -1.16, KCNK9 block conf 75.5%*, Kir21 sel inactive and HEK293 Tl ctr 33.5%*.
`COc1ccc(N2CCN(C(=O)c3cccc(NC(=O)c4ccco4)c3)CC2)cc1` gave KCNK9 block inactive, TMEM16A act inactive, TMEM16A inh inactive, KCNK3 inh inactive and Kir21 inh 1.22.
CC1CCc2nc(/C(C#N)=C/c3ccncc3)sc2C1 (configuration not stated) was read as KCNK9 block inactive, TMEM16A act inactive, TMEM16A inh inactive, KCNK3 inh inactive and Kir21 inh 0.7.

Screening results: PubChem BioAssay, Johns Hopkins Ion Channel Center
